# PubChem BioAssay (NCATS)
# Results filed as inconclusive are left out. Entries that show only a call come without a potency. Active and inactive are the calls of the source. Unless noted, the call rests on the fitted dose curve; in most records, active means well fitted curve in the direction sought with a large enough effect in the repeat runs; inconclusive means weak or mixed curves; inactive means no such curve, though single readings can be large; an effect the other way counts as inactive or inconclusive.
# Tests used:
# [1] = qHTS assay for small molecule agonists of retinoid X receptor alpha signaling (AID 588544; calls by dose curve); settings: HEK293T RXRa-UAS-bla, beta-lactamase reporter, 18 h; 530 nm emission
# [2] = target: Retinoic acid receptor RXR-alpha (Homo sapiens) (UniProt P19793); assay: as above; settings: HEK293T RXRa-UAS-bla, beta-lactamase reporter, 18 h; series mostly up to 76.7 µM
# [3] = qHTS assay for small molecule antagonists of retinoid X receptor alpha signaling (AID 588546; active means well fitted inhibition curve with a large enough effect in the signal ratio, with a control signal flat, not every such curve was filed as active; the % refers to the signal ratio;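 further: cells stimulated with 9-cis-retinoic acid as agonist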); settings: HEK293T RXRa-UAS-bla, beta-lactamase ratio, antagonist mode; measured here: W530 green channel, cytotoxicity proxy
# Summary of the method: (§1)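 Beta-lactamase reporter inhibition, read as CCF4 fluorescence ratio (ex 405, em 460/530 nm) after 2 h at RT. HEK293T UAS-bla cells, 2500/well, were stimulated with 9-cis-RA at 500 or 100 nM final alongside test compound for 18 h at 37 C.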
# [4] = target: Retinoic acid receptor RXR-alpha (Homo sapiens) (UniProt P19793); assay: as above; settings: HEK293T RXRa-UAS-bla, beta-lactamase ratio, antagonist mode
# Summary of the method: as §1
# [5] = qHTS assay for small molecule agonists of the antioxidant response element (ARE) signaling pathway (AID 651741; active means well fitted activation curve with a large enough effect in the signal ratio; the % refers to the signal ratio; further: potency means the concentration at half of the fitted maximal effect); settings: HepG2 ARE-bla reporter, beta-lactamase FRET ratio, 16 h; series mostly up to 96 µM
# Summary of the method: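 HepG2 ARE-bla cells plated at 2,000 cells/well and incubated 5 h at 37 C/5% CO2 received 23 nL compound in DMSO. After 16 h at 37 C, LiveBLAzer B/G FRET substrate was applied for 2 h at room temperature and fluorescence read.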
# [6] = qHTS assay for small molecule activators of the p53 signaling pathway (AID 651743; active means well fitted activation curve with a large enough effect in the signal ratio, not every such curve was filed as active; the % refers to the signal ratio); settings: HCT-116 p53RE-bla, beta-lactamase FRET ratio, 16 h; stronger effect = higher value
# Summary of the method: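 HCT-116 p53RE-bla, 4,000 cells/well; 5 h settle; cpd/DMSO 16 h, 37 C; LiveBLAzer B/G 2 h RT; fluorescence intensity.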
# [7] = qHTS assay for small molecule activators of the nuclear factor-kappa B (NF-kB) signaling pathway (AID 651749; active means well fitted activation curve with a large enough effect in the signal ratio; the % refers to the signal ratio); settings: NF-kB-bla ME-180 cells, beta-lactamase FRET ratio, 16 h; stronger effect = higher value
# Summary of the method: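 Incubation lasted 16 hr at 37C in 5% CO2 after 23 nL compound addition to ME-180 NF-kB-bla cells. Activation appears as beta-lactamase-mediated FRET loss.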
# [8] = qHTS assay for small molecule disruptors of the mitochondrial membrane potential - 1 hr assay (AID 651754; calls by dose curve; further: nearly all actives have a fitted effect of over 35% in size); settings: series mostly up to 92.2 µM
# Summary of the method: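 Steps: seed HepG2 cells and let attach overnight; pin-transfer compound or vehicle; incubate 1 hr at 37C; add Mito-MPS dye for 30 min; read two-channel fluorescence for monomer and aggregate forms.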
# [9] = qHTS assay for small molecule disruptors of the mitochondrial membrane potential - 5 hr assay (AID 651755; calls by dose curve; further: nearly all actives have a fitted effect of over 40% in size); settings: JC-1-type ratio dye; series mostly up to 92.2 µM
# Summary of the method: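 HepG2 cells (2,000/well), attached overnight, exposed to compound 5 hr at 37C, then Mito-MPS dye 30 min. Fluorescence read for monomers (490/535 nm) and aggregates (540/590 nm).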
# [10] = target: Tumor necrosis factor (Homo sapiens) (UniProt P01375); assay: qHTS assay to identify small molecules that stimulate Tumor Necrosis Factor-alpha (TNF-alpha) secretion (AID 651757; active means well fitted curve in the direction sought with a large enough effect in the signal ratio; the % refers to the signal ratio; further: potency means the concentration at half of the fitted maximal effect); settings: Human cells, HTRF 665/615 ratio; series mostly up to 92.2 µM
# Summary of the method: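 Secreted TNF-alpha from compound-treated THP-1 cells (17 hrs, 37 C) was quantified with a homogeneous time-resolved fluorescence antibody assay.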
# [11] = target: Peroxisome proliferator-activated receptor alpha (Homo sapiens) (UniProt Q07869); assay: qHTS assay for small molecule agonists of the peroxisome proliferator-activated receptor alpha (PPARalpha) signaling pathway (AID 651778; active means well fitted curve in the direction sought with a large enough effect; an effect the other way counts as inactive or inconclusive); settings: PathHunter PPARalpha complementation, chemiluminescence, 6 h; stronger effect = higher value
# Summary of the method: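 Enzyme-fragment complementation assay in which ligand-bound PPARalpha translocates and forms an active enzyme that generates chemiluminescence. Cells were plated overnight, exposed to compound for 6 hr at 37 C, and then given detection reagent for 60 min at room temperature.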
# [12] = target: Nuclear receptor ROR-gamma (Homo sapiens) (UniProt P51449); assay: qHTS assay for small molecule antagonists of the retinoid-related orphan receptor gamma (ROR-gamma) signaling pathway (AID 651802; active means well fitted curve in the direction sought with a large enough effect; an effect the other way counts as inactive or inconclusive;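 further: CHO cells with doxycycline-induced ROR-gamma expression; nearly all actives have a fitted effect of over 60% in size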); settings: ROR-gamma antagonist cell reporter assay; series mostly up to 92.2 µM
# Summary of the method: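 Antagonism is scored as a fall in luminescence from a RORE-luciferase reporter in CHO cells expressing ROR under a TET-inducible promoter, measured 16hr after doxycycline induction in the presence of compound.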
# [13] = qHTS assay for small molecule agonists of the antioxidant response element (ARE) signaling pathway measured by Nrf2-dependant transcriptional activity (AID 720636); settings: ARE-luc HepG2, Nrf2 luciferase reporter, 16 h; series mostly up to 92.4 µM;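 further: HepG2 cells with an ARE-driven luciferase reporter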
# Summary of the method: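 ONE-Glo luminescence, read 30 min after reagent addition at room temperature, reflected ARE reporter activity in HepG2 cells that had been incubated with compound for 16 hr at 37 C in 1% dialyzed FBS.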
# [14] = qHTS assay for small molecule antagonists of the retinoid-related orphan receptor gamma (ROR-gamma) signaling pathway - cell viability counter screen (AID 720652); settings: RORgamma reporter cell line viability counter screen; series mostly up to 92.2 µM;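 further: CHO reporter cells with doxycycline-induced ROR-gamma expression; compound exposure lasted 16 hr before ATP read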
# Summary of the method: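 Cytotoxicity is quantified via intracellular ATP (CellTiter-Glo luminescence) in doxycycline-induced CHO ROR response element-luciferase reporter cells treated with compound for 16 hr at 37 C, 5% CO2.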
# [15] = qHTS assay for small molecule agonists of the antioxidant response element (ARE) signaling pathway measured by Nrf2-dependant transcriptional activity - cell viability counter screen (AID 720653); settings: ARE-bla HepG2 viability, CellTiter-Glo ATP luminescence, 16 h; stronger effect = lower value
# Summary of the method: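 ARE-bla HepG2 cells treated with compounds for 16 h at 37C; this counter screen measures viability as intracellular ATP by CellTiter-Glo luminescence after 30 min at room temperature.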
# [16] = target: Thyroid hormone receptor beta (Homo sapiens) (UniProt P10828); assay: qHTS assay for small molecule antagonists of thyroid hormone receptor beta signaling (AID 588547; active means well fitted inhibition curve with a large enough effect in the signal ratio, with a control signal flat, not every such curve was filed as active; the % refers to the signal ratio;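 further: cells stimulated with 0.4 nM T3 agonist during compound exposure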); settings: TR-UAS-bla HEK293, beta-lactamase ratio, antagonist mode, 18 h
# Summary of the method: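 TR-UAS-bla GripTite HEK293 cells in 2% charcoal/dextran FBS medium; compounds 0.59 nM to 92 uM with T3 at 0.4nM final, 18 h at 37 C. Beta-lactamase read by CCF4 fluorescence (460/530 nm); Hill fits gave IC50 and efficacy.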
# [17] = target: Voltage-gated inwardly rectifying potassium channel KCNH2 (Homo sapiens) (UniProt Q12809); assay: qHTS Assay for Small Molecule Inhibitors of the Human hERG Channel Activity (AID 588834; active means well fitted curve in the direction sought with a large enough effect; an effect the other way counts as inactive or inconclusive;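 further: top concentration of the series differs between compounds; lower thallium flux fluorescence means stronger hERG block; nearly all actives have a fitted effect of over 50% in size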); settings: U2OS BacMam hERG, FluxOR thallium flux fluorescence; series mostly up to 92.2 µM
# Summary of the method: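 hERG-BacMam U2OS, 2000 cells/well; 0.7X FluxOR loading 1 hr RT dark; cpd ~10 min 37 °C; stim buffer; FDSS fluorescence 2 min @ 1 s; AC50 Hill fit.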
# [18] = qHTS assay for environmental chemicals that activate the Aryl hydrocarbon Receptor (AhR) signaling pathway (AID 651777; active means well fitted curve in the direction sought with a large enough effect; an effect the other way counts as inactive or inconclusive; further: nearly all actives have a fitted effect of over 15% in size); settings: 1A2-DRE human hepatoma cells, luciferase, 24 h; activation: stronger effect = higher value
# Summary of the method: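 Following a 24 hr incubation with test chemicals at 37 C and 5% CO2, 1A2-DRE human hepatoma cells received One-Glo reagent; after 30 min at room temperature, luciferase output reflected CYP1A2 induction via AhR.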
# [19] = qHTS assay to identify small molecules that stimulate interleukin-8 (IL-8) secretion (AID 651758; active means well fitted activation curve with a large enough effect in the signal ratio; the % refers to the signal ratio); settings: HTRF ratio (665/615); series mostly up to 92.2 µM
# Summary of the method: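 THP-1 cells (2000/well) exposed to compound 16 h at 37 C; secreted IL-8 then detected by HTRF with cryptate- and XL665-labelled anti-IL-8 antibody pair after 1-3 h at room temperature.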
# [20] = target: Thyroid hormone receptor beta (Homo sapiens) (UniProt P10828); assay: qHTS assay for small molecule agonists of thyroid hormone receptor beta signaling (AID 588545; calls by dose curve); settings: TR-UAS-bla GripTite HEK 293, beta-lactamase ratio, agonist mode, 18 h, percent of T3 response, DMSO as zero; series mostly up to 76.7 µM
# Summary of the method: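 HEK 293 TR-UAS-bla; agonist mode; 18 hrs, 37 C; CCF4, ex 405/em 460 and 530 nm; norm. T3 10 nM = 100%, DMSO = 0%; Hill fit → EC50, efficacy.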
# Chain of Thyroid hormone receptor beta (Homo sapiens) (P10828 whole entry, looked up): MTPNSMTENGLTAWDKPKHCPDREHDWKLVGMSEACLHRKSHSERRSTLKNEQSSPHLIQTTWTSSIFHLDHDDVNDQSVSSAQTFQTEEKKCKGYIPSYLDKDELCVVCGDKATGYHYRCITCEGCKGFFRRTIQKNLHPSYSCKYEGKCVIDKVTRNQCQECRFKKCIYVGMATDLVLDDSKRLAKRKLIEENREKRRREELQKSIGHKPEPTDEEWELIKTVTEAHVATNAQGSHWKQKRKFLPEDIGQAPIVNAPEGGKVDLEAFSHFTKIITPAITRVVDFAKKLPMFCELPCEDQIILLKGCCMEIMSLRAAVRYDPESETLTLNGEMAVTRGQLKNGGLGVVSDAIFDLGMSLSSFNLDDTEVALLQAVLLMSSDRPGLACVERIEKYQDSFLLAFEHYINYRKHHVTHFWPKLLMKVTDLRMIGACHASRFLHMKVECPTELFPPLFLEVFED
# Chain of Nuclear receptor ROR-gamma (Homo sapiens) (P51449 whole entry, looked up): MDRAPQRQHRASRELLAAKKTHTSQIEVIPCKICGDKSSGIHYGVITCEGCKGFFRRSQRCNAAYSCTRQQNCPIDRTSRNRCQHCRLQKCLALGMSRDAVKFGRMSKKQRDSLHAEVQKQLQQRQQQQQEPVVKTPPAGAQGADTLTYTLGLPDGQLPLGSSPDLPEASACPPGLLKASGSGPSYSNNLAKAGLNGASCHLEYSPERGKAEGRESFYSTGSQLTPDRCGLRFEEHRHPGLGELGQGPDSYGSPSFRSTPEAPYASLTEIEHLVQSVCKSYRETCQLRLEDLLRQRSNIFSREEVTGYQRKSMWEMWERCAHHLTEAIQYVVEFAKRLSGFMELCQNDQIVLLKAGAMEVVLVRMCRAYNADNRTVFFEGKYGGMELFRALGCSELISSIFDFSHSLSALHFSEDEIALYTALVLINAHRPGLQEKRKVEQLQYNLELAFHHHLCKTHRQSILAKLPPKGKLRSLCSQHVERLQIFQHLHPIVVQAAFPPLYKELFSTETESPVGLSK
# Chain of Tumor necrosis factor (Homo sapiens) (P01375 whole entry, looked up): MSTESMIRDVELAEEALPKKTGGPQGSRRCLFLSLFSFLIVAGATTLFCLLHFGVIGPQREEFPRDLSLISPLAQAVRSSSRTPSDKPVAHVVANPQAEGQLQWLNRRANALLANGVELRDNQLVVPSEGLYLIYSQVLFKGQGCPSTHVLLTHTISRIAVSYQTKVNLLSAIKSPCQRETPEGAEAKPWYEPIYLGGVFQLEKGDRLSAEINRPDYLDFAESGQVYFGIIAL
# Chain of Peroxisome proliferator-activated receptor alpha (Homo sapiens) (Q07869 whole entry, looked up, the tested form may be a part): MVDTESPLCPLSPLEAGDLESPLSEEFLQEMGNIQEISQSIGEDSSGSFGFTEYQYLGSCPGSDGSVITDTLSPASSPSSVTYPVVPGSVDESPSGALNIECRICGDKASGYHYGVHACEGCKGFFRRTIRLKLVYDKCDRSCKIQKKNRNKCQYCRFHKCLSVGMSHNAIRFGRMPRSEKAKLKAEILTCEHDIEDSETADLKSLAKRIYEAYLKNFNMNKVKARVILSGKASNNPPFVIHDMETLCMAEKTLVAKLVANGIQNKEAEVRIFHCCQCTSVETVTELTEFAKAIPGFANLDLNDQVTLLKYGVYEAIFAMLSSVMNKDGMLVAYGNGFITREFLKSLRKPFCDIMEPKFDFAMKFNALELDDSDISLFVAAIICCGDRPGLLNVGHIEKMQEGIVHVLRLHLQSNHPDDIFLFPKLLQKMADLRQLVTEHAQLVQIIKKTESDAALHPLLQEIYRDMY
# Chain of Voltage-gated inwardly rectifying potassium channel KCNH2 (Homo sapiens) (Q12809 whole entry, looked up): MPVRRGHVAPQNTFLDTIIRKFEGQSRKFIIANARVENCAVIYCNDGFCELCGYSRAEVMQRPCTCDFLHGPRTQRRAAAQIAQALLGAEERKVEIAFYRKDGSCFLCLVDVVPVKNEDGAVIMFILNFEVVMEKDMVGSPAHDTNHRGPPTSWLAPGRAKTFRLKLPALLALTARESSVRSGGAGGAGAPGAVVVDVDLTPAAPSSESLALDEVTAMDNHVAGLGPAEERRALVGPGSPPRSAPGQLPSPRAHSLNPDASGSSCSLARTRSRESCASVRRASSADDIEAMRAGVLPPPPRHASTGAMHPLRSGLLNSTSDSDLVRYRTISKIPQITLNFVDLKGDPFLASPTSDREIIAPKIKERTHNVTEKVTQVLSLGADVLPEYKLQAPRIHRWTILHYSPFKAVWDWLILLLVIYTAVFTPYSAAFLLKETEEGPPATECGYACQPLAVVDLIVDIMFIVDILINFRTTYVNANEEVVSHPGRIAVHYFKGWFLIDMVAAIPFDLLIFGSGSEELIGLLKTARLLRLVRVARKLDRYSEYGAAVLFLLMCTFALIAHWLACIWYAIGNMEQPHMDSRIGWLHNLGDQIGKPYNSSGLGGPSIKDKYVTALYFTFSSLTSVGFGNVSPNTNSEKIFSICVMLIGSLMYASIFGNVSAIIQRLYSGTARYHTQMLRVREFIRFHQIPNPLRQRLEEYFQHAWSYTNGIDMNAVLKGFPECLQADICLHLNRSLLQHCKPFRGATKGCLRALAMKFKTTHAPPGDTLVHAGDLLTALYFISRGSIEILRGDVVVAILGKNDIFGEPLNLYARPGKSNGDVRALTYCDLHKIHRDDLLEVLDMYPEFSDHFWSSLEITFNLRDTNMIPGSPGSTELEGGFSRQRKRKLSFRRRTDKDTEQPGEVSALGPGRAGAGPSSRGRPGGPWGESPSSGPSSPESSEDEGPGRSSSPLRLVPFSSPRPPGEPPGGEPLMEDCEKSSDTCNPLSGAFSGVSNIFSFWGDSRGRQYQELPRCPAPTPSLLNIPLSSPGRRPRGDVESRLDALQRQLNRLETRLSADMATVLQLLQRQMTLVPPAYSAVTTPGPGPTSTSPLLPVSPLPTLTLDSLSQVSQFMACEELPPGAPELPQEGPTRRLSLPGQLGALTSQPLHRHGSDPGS
# Chain of Retinoic acid receptor RXR-alpha (Homo sapiens) (P19793 whole entry, looked up): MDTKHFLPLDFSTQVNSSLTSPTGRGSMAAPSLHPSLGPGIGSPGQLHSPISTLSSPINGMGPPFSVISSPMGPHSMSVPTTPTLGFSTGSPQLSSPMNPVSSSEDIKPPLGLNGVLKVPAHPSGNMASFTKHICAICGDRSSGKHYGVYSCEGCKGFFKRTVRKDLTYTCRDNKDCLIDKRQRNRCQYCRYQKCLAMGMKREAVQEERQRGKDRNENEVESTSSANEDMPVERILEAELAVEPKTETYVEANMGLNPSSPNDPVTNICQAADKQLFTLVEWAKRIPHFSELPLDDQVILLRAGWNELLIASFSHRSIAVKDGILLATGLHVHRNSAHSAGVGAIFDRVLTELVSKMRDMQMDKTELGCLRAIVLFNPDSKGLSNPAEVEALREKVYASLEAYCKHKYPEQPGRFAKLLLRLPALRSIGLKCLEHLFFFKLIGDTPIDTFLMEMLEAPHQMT
SMILES,max response [1] [%],outcome [2],max response [3] [%],max response [4],Potency [5],activation [6],activation [7],Potency [8],Potency [9],Potency [10],max response [11],Potency [12],outcome [13],Potency [14],max response [15],activity change % (negative = inhibition) [16],Potency [17],activation [18],Potency [19],outcome [20]
CCCCOCCOCCSC#N,3.38,inactive,-3.14,5.89% (inactive),inactive,-1.56% (inactive),0.862% (inactive),inactive,inactive,inactive,0.043% (inactive),inactive,inactive,inactive,-6.26% (inactive),,,,,
O=C(Cl)c1ccccc1[N+](=O)[O-],-17.2,inactive,,,,0.51% (inactive),-0.445% (inactive),inactive,inactive,inactive,3.57% (inactive),inactive,inactive,inactive,18.8% (inactive),-10.2% (inactive),inactive,0.05% (inactive),,
CC(=O)OCc1ccco1,9.34,inactive,-0.347,29.2% (inactive),,,0.228% (inactive),,inactive,inactive,-0.503% (inactive),inactive,inactive,inactive,-8.3% (inactive),-12.4% (inactive),inactive,,,
Clc1cc(Cl)cc(Cl)c1,-9.27,inactive,-4.96,2.45% (inactive),inactive,-2.32% (inactive),,inactive,inactive,inactive,0.786% (inactive),,inactive,inactive,-5.36% (inactive),,,2.15% (inactive),inactive,
CSCCC=O,-12.2,inactive,-2.47,16.4% (inactive),inactive,-3.46% (inactive),0.77% (inactive),inactive,inactive,inactive,13.7% (inactive),inactive,inactive,inactive,-0.733% (inactive),,inactive,-0.987% (inactive),,
Cc1ccc2nc(-c3ccc(N)cc3)sc2c1S(=O)(=O)O,,,-1.52,30.6% (inactive),42.2 µM (active),18.6% (inactive),,,,8.41 µM (active),2.42% (inactive),,,inactive,-24.5% (inactive),,inactive,,,
O=C(O)c1cc(Cl)cc(Cl)c1,-6.8,inactive,-0.682,11.3% (inactive),,1.56% (inactive),,inactive,inactive,inactive,-2.98% (inactive),,inactive,inactive,0.662% (inactive),6.89% (inactive),inactive,0.13% (inactive),inactive,
C=CCOC(=O)CCCCCCCC,,,-1.68,-5.32% (inactive),inactive,-2.19% (inactive),,,,inactive,-0.94% (inactive),inactive,inactive,inactive,3.3% (inactive),-0.411% (inactive),,,inactive,inactive
